The source made the active and inactive calls.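 Rule for the calls: active = compound whose M3 calcium response shifts with concentration, judged dose-dependent by the depositor; inactive = the rest, no dose-dependent response.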

This experiment deals with Muscarinic acetylcholine receptor M3 (Homo sapiens) (UniProt P20309). Put plainly: human M3 receptor positive allosteric modulation, SAR follow-up, selectivity assay for M4 PAM optimization, CHO cells, calcium flux (AID 623926). The conditions noted are these: CHO hM3 cells, Fluo-4 calcium flux, ACh EC20; series mostly up to 30 µM. On the technique in general: Calcium flux is commonly read through the fluorescence of an indicator in the cells.
As for `Cc1nc2sc(C(=O)NCc3ccncn3)c(N)c2c(C)c1Cl`, the outcome was inactive.

Regarding `Cc1nc2sc(C(=O)NCc3nccs3)c(N)c2c(C)c1Cl`, the result was inactive.

With `Cc1nc2sc(C(=O)NCc3ccc4c(c3)OCO4)c(N)c2c(C)c1Cl`, the result was inactive.

Regarding `Cc1nc2sc(C(=O)NCc3ccncc3)c(N)c2c(C)c1Cl`, the outcome was inactive.

Take `Cc1nc2sc(C(=O)NCCc3ccncc3)c(N)c2c(C)c1Cl`: the outcome was inactive.

Consider `Cc1nc2sc(C(=O)NC3CC3)c(N)c2c(C)c1Cl`, for which the result was inactive.

As to `Cc1nc2sc(C(=O)NCc3cccc(F)c3F)c(N)c2c(C)c1Cl`, the outcome was inactive.

On to `COc1ccc(C)c2sc(NC(=O)c3ccncc3)nc12`, for which the outcome was inactive.

As to `Cc1nc2sc(C(=O)NCc3cccnc3)c(N)c2c(C)c1Cl`, the result was inactive.

`Cc1nc2sc(C(=O)NCc3ccccc3)c(N)c2c(C)c1Cl`: the result was inactive.

Source of the values: PubChem BioAssay AID623926 (Vanderbilt Specialized Chemistry Center, 2012).
